NadD inh – inhibitors of Staphylococcus aureus NadD. purified NadD enzyme, colorimetric absorbance read-out. inhibition, % at 20 µM. 360,000 compounds, 0.78% hits. AID 602399; in the data active means inhibition above about 26%
H9c2 protect – protects H9c2 cardiomyocytes from peroxide injury | H2O2 injury protection, ATPLite, 2 h | protection from H2O2 cell death, % at 20 µM | 360,000 compounds, 0.63% hits | AID 588492;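 active means compounds giving at least 50% protection of heart cells from peroxide-induced death in the single-dose screen, raw or plate-pattern-corrected value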;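 further: 0% = DMSO wells with peroxide and 100% = DMSO wells without peroxide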
A3A deaminase – human APOBEC3A DNA deaminase inhibition. inhibition, % at 20 µM. recombinant A3A, FAM/TAMRA ssDNA deamination fluorescence. AID 493011. P31941. 330,000 compounds, 0.41% hits;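 active means at least 40% inhibition at 20 µM here, with at most 30% in a related deaminase screen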;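 further: plate controls were A3A with DMSO for no effect and wells lacking A3A enzyme for full effect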
Target sequence (P31941 whole entry, looked up): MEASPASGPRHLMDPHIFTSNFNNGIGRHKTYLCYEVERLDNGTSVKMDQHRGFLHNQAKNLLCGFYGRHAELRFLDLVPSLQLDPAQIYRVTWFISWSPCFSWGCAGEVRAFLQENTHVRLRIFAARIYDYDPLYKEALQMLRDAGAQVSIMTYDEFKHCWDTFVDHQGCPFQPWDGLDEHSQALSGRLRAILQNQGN
PfG6PD inh – PfG6PD (Plasmodium falciparum) enzyme inhibition. PfGluPho enzyme, NADPH resazurin-diaphorase fluorescence. inhibition, % at 20 µM. 350,000 compounds, 0.78% hits. AID 504690;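 active means inhibition reaching at least a set limit at 20 µM in the primary screen, cut at about 59% in these data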;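 further: 0% = DMSO wells with substrate and 100% = DMSO wells lacking glucose-6-phosphate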
A3G deaminase – inhibitors of human APOBEC3G DNA deaminase; AID 493012; inhibition, % at 20 µM; recombinant A3G, ssDNA deamination FAM/TAMRA fluorescence; 330,000 compounds, 0.28% hits; Q9HC16;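 active means inhibition of at least 40% at 20 µM, with no more than 30% in the related APOBEC3A deaminase screen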;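 further: plate controls were DMSO wells with A3G for no effect and wells lacking A3G enzyme for full effect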
Target sequence (Q9HC16 whole entry, looked up): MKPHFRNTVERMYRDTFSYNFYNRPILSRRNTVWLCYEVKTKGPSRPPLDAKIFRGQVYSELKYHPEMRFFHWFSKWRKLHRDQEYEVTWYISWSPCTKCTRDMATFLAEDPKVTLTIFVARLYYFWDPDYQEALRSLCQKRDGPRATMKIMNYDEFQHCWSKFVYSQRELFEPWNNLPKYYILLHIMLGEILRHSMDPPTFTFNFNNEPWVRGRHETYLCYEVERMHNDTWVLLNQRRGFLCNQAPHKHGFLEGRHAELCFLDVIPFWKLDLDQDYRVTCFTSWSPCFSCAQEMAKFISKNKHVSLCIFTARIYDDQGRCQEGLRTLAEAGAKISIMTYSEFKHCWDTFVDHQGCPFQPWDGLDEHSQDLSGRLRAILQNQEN
TAG inh – inhibitors of triacylglycerol accumulation. H9c2 cells, Nile Red lipid (TAG) fluorescence; cells loaded with 200 µM oleic acid. AID 651582. 230,000 compounds, 0.66% hits. inhibition, % at 12.5 µM;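 active means pattern-corrected inhibition of lipid staining of at least 50% with the nuclear-stain viability signal not falling by more than 50%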;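 further: 0% = DMSO wells and 100% = triacsin C control wells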
H9c2 TAG conf – triacylglycerol accumulation inhibition, confirmation. AID 651629. 990 compounds, 71% hits. inhibition, % at 12.5 µM. H9c2 lipid accumulation, Nile Red fluorescence; cells loaded with 200 µM oleic acid. shares compounds with TAG inh;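 active means mean inhibition across replicates of 40% or more; inactive means mean inhibition below 40%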;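 further: plate controls were DMSO only wells for no effect and Triacsin C treated wells for full effect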
* = called active by the depositor; · = no result given. Shown are actives, neighbours in structure and some others; about 2.9% of the full set was active somewhere.

SMILES	NadD inh	H9c2 protect	A3A deaminase	PfG6PD inh	A3G deaminase	TAG inh	H9c2 TAG conf
O=C(CSc1cccc2cccnc12)Nc1cc(C(=O)O)cc(C(=O)O)c1	-2	3	-3	1	0	52*	19
COc1ccc(C2c3cc4c(cc3OC(N3CCOCC3)C2C)OCO4)c(OC)c1 (stereo unspecified)	2	-5	·	17	·	55*	75*
COc1cc(OC)cc(C(=O)N2CC(=O)Nc3ccccc32)c1	-4	9	-5	-16	-8	58*	63*
CCC(C)(C)NC(=O)C(c1ccc(C)cc1)N(Cc1ccco1)C(=O)CCC(=O)Nc1nccs1 (stereo unspecified)	1	-1	-6	-1	3	66*	65*
COc1ccccc1N1CCN(CC(=O)Nc2cc(C)nn2-c2nc(C)cc(C)n2)CC1	1	5	·	-8	·	55*	56*
S=C(N/N=C/c1cccs1)NC1CC2CCC1C2 (stereo unspecified)	-4	-8	0	26	4	54*	56*
CN1CCCC(n2nc(Cc3ccc(Cl)cc3)c3ccccc3c2=O)CC1 (stereo unspecified)	-2	-21	-3	4	-8	85*	40*
CC(=O)c1cccc(-c2ccnc3c2CC(C(=O)NCc2ccco2)O3)c1 (stereo unspecified)	1	6	·	·	·	57*	59*
O=C(Cn1ccc2ccccc2c1=O)NCC(=O)Nc1ccc(F)cc1F	-3	0	2	9	-9	·	·
COc1ccc(CCNc2nnc(Sc3nnnn3-c3ccccc3)s2)cc1OC	-6	0	9	11	2	97*	76*
COC(=O)C(=Cc1ccccc1[N+](=O)[O-])C(=O)OC	-2	-11	0	2	2	·	·
[O-][n+]1cccc2cccc(O)c21	-1	9	·	41	·	6	·
CCN(C(=O)COC(=O)c1cc(-c2ccccc2)nc2c1c(C)nn2-c1ccc(C)cc1)C1CCS(=O)(=O)C1 (stereo unspecified)	-2	-2	-5	24	-8	55*	69*
N#C/C(=C\c1cc([N+](=O)[O-])c(N2CCCCC2)cc1N1CCCCC1)c1nn(-c2ccccc2)c(N)c1C#N	42*	-20	-6	6	-6	51*	53*
CCc1c(C2(O)CCCCC2)[nH]c2cnccc12	-7	-4	1	0	-10	51*	13
CC(=O)NC12CC3CC(C1)CC(C(=O)Oc1ccc(N(C)S(=O)(=O)c4cc(C)ccc4C)cc1)(C3)C2	-5	-12	-2	38	-6	-9	·
CCOC(=O)N1CCN(C(=O)/C(=C/c2cccs2)NC(=O)c2ccc(OC)c(OC)c2)CC1	-2	9	-5	-6	2	·	·
Cc1ccc2nc3n(c(=O)c2c1)-c1cc2ccccc2cc1C(=O)NC3Cc1ccc(O)cc1 (stereo unspecified)	23	16	·	-1	·	64*	57*
CCN(CC)CCn1c(SCC(=O)Nc2cccc(OC)c2)nc2c(sc3ccccc32)c1=O	3	1	-1	4	-1	52*	54*
C[C@@]12CCC=C[C@H]1[C@H](c1ccoc1)N(Cc1ccccc1)C2=O	-4	9	0	-14	0	79*	12
CCCOC(=O)c1ccc(NC(=O)CCOc2ccccc2)cc1	-1	-4	-4	7	-8	65*	61*
COCCNC(=O)CSc1n[nH]c(=O)n1CCc1ccccc1	-5	3	0	-3	-10	·	·
Cc1noc(C)c1COc1cccc(C(=O)OCC(=O)N2CC(=O)Nc3ccccc32)c1	-2	12	-2	1	-5	66*	89*
CN1C(=O)C(O)(C2CCCCCC2=O)c2ccccc21 (stereo unspecified)	0	1	1	-18	-2	·	·
Cc1nn(CC(=O)N2CCC(N3CCCCC3)CC2)c(=O)c2c1sc1ccccc12	-9	8	-3	-25	-4	·	·
SMILES	NadD inh	H9c2 protect	A3A deaminase	PfG6PD inh	A3G deaminase	TAG inh	H9c2 TAG conf
COc1ccc(NC(=O)/C=C/c2cccc(C(F)(F)F)c2)cn1	-3	-4	2	7	-13	·	·
CC1(C(=O)Nc2cccc3c2CCCC3)CCN1C(=O)Cc1ccccc1Cl (stereo unspecified)	-7	-3	·	·	·	2	·
Cc1cc(N/N=C/c2cccc(Cl)c2)nc(-n2nc(C)cc2C)n1	-1	10	4	10	-8	53*	41*
CCOc1ccccc1NC(=S)N1CCN(c2ccc(O)cc2)CC1	-8	3	-2	38	-5	·	·
O=C(CNC(=O)C(c1ccccc1)c1ccccc1)N/N=C/c1ccc(O)c([N+](=O)[O-])c1	4	-2	-1	-1	0	·	·
O=C(CCl)NC(Cc1c[nH]c2ccc(OCc3ccccc3)cc12)C(=O)O (stereo unspecified)	-4	4	6	-12	2	·	·
CN1CCN(c2cc(=O)n(C3CCCCC3)c(=O)[nH]2)CC1	-3	-6	-6	-25	-7	-14	·
CCOc1ccc(CCNC(=O)CN2CCN(Cc3ccccc3F)C2=O)cc1OCC	-7	2	3	-22	2	60*	42*
c1cc(C2CCCCC2)ccc1Oc1nc(N2CCOCC2)nc(N2CCOCC2)n1	1	-8	-1	30	-2	80*	52*
CC(C)N1CSC(=S)N(Cc2ccccc2)C1	0	-9	3	-6	3	69*	49*
Cc1ccc(-c2nn3c(C)nnc3c3ccccc23)cc1S(=O)(=O)NC(C)c1ccccc1 (stereo unspecified)	11	91*	0	1	1	50*	53*
Cc1cccc(N2CCN(C(=O)c3c(-c4ccccc4Cl)noc3C)CC2)c1C	-7	7	1	·	-6	71*	66*
COc1ccccc1/C=N/NC(=O)CO	6	6	-3	25	-10	-5	·
Cc1ccc2cc(C#N)c(SCc3nnc(-c4ccccc4[N+](=O)[O-])o3)nc2c1	-62	-4	4	-8	-4	·	·
CCOC(=O)c1cc(S(=O)(=O)NC2CCC(C)CC2)cn1C (stereo unspecified)	-3	-4	-6	0	-6	·	·
O=C1CN(C(=O)c2cc3ccccc3o2)c2ccccc2N1	0	-5	-1	1	-2	·	·
COC(=O)c1cc(OC)c(OC)cc1NC(=O)C(C)c1ccc([N+](=O)[O-])cc1 (stereo unspecified)	-2	-1	-1	25	-3	·	·
COc1ccccc1N1CCN(C(=O)COc2cc(C)cc(C)c2)CC1	4	0	-3	-15	-5	14	·
